Assay outcomes deposited in PubChem BioAssay by National Center for Advancing Translational Sciences (NCATS).
MCF10A rerep = A quantitative high throughput screen for small molecules that induce DNA re-replication in MCF 10a normal breast cells. actives 2.9% (n = 350,000). Potency, µM (titrated, usually from 46.1 µM), for the others: at the top dose activity, positive = re-replication, actives largely listed as activators. MCF 10A DNA re-replication, Hoechst nuclear intensity, 48 h; note: % of control where 0% means no effect; nearly all actives have a fitted effect of over 50% in size
KB-V1 cytotox = qHTS assay for MDR1-selective chemotherapeutics: Primary screen using the drug-selected MDR subline cells KB-V1 | KB-V1 MDR cells viability, CellTiter-Glo, 72 h | Potency, µM (top dose mostly 46.1 µM), actives largely listed as cytotoxic | actives 3.4% (n = 400,000); note: % is set by controls: 0 for no effect and ±100 for the full control effect; nearly all actives have a fitted effect of over 60% in size
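KB-V1 MDR subline cells in DMEM (phenol-red free, 10% FBS) exposed to compounds in qHTS concentration series for 72 h at 37 degrees C. Viability read by CellTiter-Glo luminescence; concentration-effect curves fitted after normalization and correction.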
HT1080NT lethal = qHTS for induction of synthetic lethality in tumor cells producing 2HG: qHTS for the HT-1080-NT fibrosarcoma cell line; HT-1080-NT fibrosarcoma viability, CellTiter-Glo ATP luminescence, 48 h; Potency, µM (top dose mostly 46.1 µM), for inactives: top-dose activity, negative = less viability, hits mostly cytotoxic; actives 1.6% (n = 360,000); AID 686970, 2013;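 note: NT is the 2HG producing partner of a matched IDH1 knockdown line; 0% = DMSO-treated cells and -100% = media-only wells without cells; nearly all actives have a fitted effect of over 55% in size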
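HT-1080-NT fibrosarcoma cells (2HG-overproducing), 750 cells/well in RPMI with 5% FBS, dosed after 2 h and incubated 48 h at 37C. CellTiter-Glo luminescence normalized to DMSO and no-cell wells; concentration-response curves fitted and classed.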
SW480 rerep = A quantitative high throughput screen for small molecules that induce DNA re-replication in SW480 colon adenocarcinoma cells. SW480 DNA re-replication, Hoechst DNA content imaging, 48 h. Potency, µM (series often up to 46.1 µM), for the others: top-dose re-replication activation, usual class: activators. actives 1.8% (n = 340,000); note: % of control where 0% means no effect; nearly all actives have a fitted effect of over 55% in size
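Treated cells incubate 48 hr (37 C, 5% CO2), are stained 40 min with Hoechst, and nuclear fluorescence is enumerated; a rise in nuclei with high DNA signal marks re-replication.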
HT1080 IDH1KD tx = qHTS for induction of synthetic lethality in tumor cells producing 2HG: qHTS for the HT-1080-IDH1KD cell line; Potency, µM (doses to about 46.1 µM), for the others: top-dose activity, negative = toxicity, usual class: cytotoxic; actives 2% (n = 360,000); HT-1080 IDH1 knockdown viability, ATP luminescence, 48 h;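 note: 0% = DMSO wells and -100% = cell-free medium wells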
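Knockdown cells (IDH1KD HT-1080) received compounds 2 h after plating at 750 cells/well and were kept 48 h at 37 °C in 5% FBS RPMI. A CellTiter-Glo luminescence read gave % activity for curve fitting.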
KB-3-1 tox = qHTS assay for MDR1-selective chemotherapeutics: Primary screen using the parental adenocarcinoma cell KB-3-1 | KB-3-1 viability, CellTiter-Glo ATP luminescence, 72 h | AID 1347075, 2019 | actives 1.4% (n = 400,000) | Potency, µM (top dose mostly 46.1 µM), actives largely listed as cytotoxic; note: % is set by controls: 0 for no effect and ±100 for the full control effect; nearly all actives have a fitted effect of over 60% in size
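Multi-concentration cytotoxicity screen in KB-3-1 cells grown in DMEM lacking phenol red with 10% FBS. After 72 h at 37 °C with compound, ATP-dependent luminescence was recorded.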
Numbers without * were called inactive; i = inactive; ? = inconclusive; . = no result given; ! = a repeat was not active. Hits are enriched below; roughly 7.9% of the tested compounds scored in any of these assays. Calls come from the whole dose curve; as a rule, active = well fitted curve in the direction sought with a large enough effect; inconclusive = small, poorly fitted or top-dose-only effect, or another doubt; inactive = no such curve, though single readings can be large; an effect the other way counts as inactive or inconclusive. Potency is the fitted concentration of half-maximal effect.

SMILES | MCF10A rerep | KB-V1 cytotox | HT1080NT lethal | SW480 rerep | HT1080 IDH1KD tx | KB-3-1 tox
COc1cc2c(cc1OC)C(c1ccco1)CC(=O)N2 (stereo unspecified) | -0.8% | i | -0.3% | -21.9% | -2.9% | i
Cc1ccc(C(=O)OCC(=O)N2CCOCC2)cc1 | 3.7% | i | 6.3% | -8.4% | 5.6% | i
O=C(Nc1ccc(Cl)c(Cl)c1)Nc1ccc(Br)cc1F | ? | ? | ? | . | 16.4µM* | ?
Cc1cc2c(cc1C)-c1nnnn1C(N1CCCCC1)C(=O)N2 (stereo unspecified) | . | ? | 1.0% | . | 0.6% | i
O=C(NCCC1CCCCN1S(=O)(=O)c1ccc(Cl)cc1)C(=O)NCc1ccncc1 (stereo unspecified) | -38.7% | i | 3.4% | 3.3% | 3.6% | i
COc1cc(-c2nc(-c3ccc(NC(=O)c4ccc(Br)o4)cc3)no2)cc(OC)c1OC | 5.17µM* | ? | ? | 16.7% | ? | i
Cc1cc(C(=O)CSc2nc3ccccc3o2)c(C)n1C1CC1 | 23.1µM* | ? | 9.3% | 8.8% | 1.3% | i
CCCCN(CCCC)C(=O)CN(C)S(=O)(=O)c1ccc2c(c1)n(C)c(=O)c(=O)n2C | -8.5% | 11.6µM* | 8.5% | -5.1% | 10.0% | i
CC(=O)Nc1cccc(-c2ccnc3c2CC(C(=O)NCCc2ccccc2)O3)c1 (stereo unspecified) | . | i | ? | . | ? | i
O[C@@H]1CN(CC2CCCCC2)[C@@H](c2ccccc2)C[C@H]1n1cc(-c2ccc(F)cc2)nn1 | . | i | ? | . | ? | 16.4µM*
CCN(C(=O)CCc1nc(-c2ccc(OC)cc2)no1)c1cc(OC)ccc1OC | -13.7% | 16.4µM* | -11.8% | 0.3% | -10.1% | ?
O=C(Cn1ncc2c3ccccc3n(Cc3ccccc3F)c2c1=O)NCCN1CCOCC1 | -6.4% | i | 6.7% | -13.5% | 8.4% | i
CC(C)SC1=NC(C)(C)C=C(/C=C/c2c(Cl)cccc2Cl)N1 | 18.4µM* | i | ? | ? | 20.6µM* | 14.6µM*
CCN(CC)CCCN(C(=O)c1ccccc1C)c1nc(-c2ccc(OC)cc2)cs1 | 6.0% | i | -26.3% | -3.2% | -21.9% | i
CC(C)(C)OC(=O)N1CCCN(C(c2ccnc3ccccc23)c2nnnn2-c2ccc3c(c2)OCCO3)CC1 (stereo unspecified) | . | i | 23.1µM* | . | ? | ?
Cc1ccc(S(=O)(=O)N(Cc2cc3ccccc3[nH]c2=O)c2cccc(C)c2)cc1 | ? | ? | 4.3% | 4.11µM* | 8.8% | i
CCCCCCNC(=O)C(C#N)c1nc2ccccc2nc1N1CCCC1 (stereo unspecified) | 13µM* | i | 5.9% | ? | 13.7% | i
CC1=NN(C(=O)c2ccc(Cn3nc(C)c(Br)c3C)cc2)C(O)(C(F)(F)F)C1 (stereo unspecified) | -3.3% | i | -2.9% | -8.2% | -6.0% | i
O=C(N[C@H](Cc1cc(=O)[nH]c2ccccc12)C(=O)O)c1ccc(Cl)cc1 | 2.6% | i | 2.5% | -6.4% | -0.9% | i
Cc1ccc(OCc2ccc(C(=O)Nc3nc4ccccc4n3Cc3ccccc3)o2)c([N+](=O)[O-])c1 | 12.6µM* | ? | ? | ? | ? | i
Cc1ccc(-c2nc(-c3ccccn3)no2)cc1 | 2.4% | 6.51µM* | 5.17µM* | -2.6% | 6.51µM* | 9.2µM*
COc1ccc(-n2cnnc2SCC(=O)c2cc(C)n(Cc3cccs3)c2C)cc1 | ? | i | -4.5% | -4.5% | 1.2% | i
COc1ccc(C(C)=O)cc1COc1cccnc1[N+](=O)[O-] | ? | 14.6µM* | -20.3% | ? | ? | i
COc1cc(C(=O)NC(=S)N(CCc2ccccc2)CCc2ccccc2)cc(OC)c1OC | ? | 2.31µM* | -7.5% | ? | ? | ?
Cn1c(N)c(C(=O)COC(=O)c2ccc(Cl)c(S(=O)(=O)N3CCCCC3)c2)c(=O)n(C)c1=O | ? | 20.6µM* | -2.5% | 22.1% | 8.3% | i
SMILES | MCF10A rerep | KB-V1 cytotox | HT1080NT lethal | SW480 rerep | HT1080 IDH1KD tx | KB-3-1 tox
CCN1C(Nc2ccccc2)=NC[C@@H]1Cc1ccccc1 | 4.0% | ? | 9.8% | -4.3% | 9.9% | i
Cc1ccc(C(=O)Nc2nc(COc3ccccc3)cs2)s1 | 20.6µM* | ? | ? | ? | ? | i
O=S(=O)(Cc1ccccc1)N1CCC(c2nc(-c3cccs3)no2)CC1 | 2.1% | 20.6µM* | 4.4% | -8.9% | 6.0% | i
CC(NC(=O)c1ccc(F)cc1)c1nc2ccccc2n1Cc1ccccc1F (stereo unspecified) | 0.6% | 2.06µM* | -15.2% | 26.2% | ? | i
Cc1ccc(C(=O)Nc2ccc3oc(-c4cccnc4)nc3c2)c(Cl)c1 | . | i | . | . | . | i
Cc1ccc(-n2c(-c3ccccc3)n[nH]c2=S)c(C)c1 | 0.651µM* | i | 6.2% | ? | 18.4% | i
O=[N+]([O-])/C=C\c1ccc(N2CCCC2)c(F)c1 | 18.4µM* | ? | ? | 18.4µM* | 3.26µM* | ?
O=C(CSc1nnc2c3ccccc3c3ccccc3c2n1)Nc1ccccc1F | -1.4% | 3.66µM* | 7.2% | -4.2% | 5.4% | i
COc1cccc2oc3cc(C#CC4(O)CCCCC4)ccc3c(=O)c12 | ? | i | -9.8% | -1.6% | -8.6% | i
COC(CNC(=O)C(=O)Nc1cc2c3c(c1)CCN3C(=O)CC2)OC | -1.4% | i | -5.2% | 0.7% | -6.4% | ?
Cc1ccc(S(=O)(=O)c2nc(Nc3ccccc3C#N)sc2Cl)cc1 | 24.9% | i | -1.7% | -14.6% | 2.4% | i
CCOC(=O)c1ccc(-c2ccc3ncnc(NCc4cccs4)c3c2)o1 | . | i | . | . | . | ?
COc1ccc(CNC(=O)CCSCc2cccc(F)c2)cc1 | -19.7% | i | 7.2% | -0.9% | 15.0% | i
